Experimental data: PubChem BioAssay AID662 (National Center for Advancing Translational Sciences (NCATS), 2007)
About 1,800 (2.5%) of roughly 71,000 compounds were called active. Roughly 26% stayed inconclusive and do not appear here. This is one part of a sample in which actives are shown more often than they occur. Calls follow the shape of the dose curve; as a rule, active = well fitted activation curve with a large enough effect in the signal ratio, with a control signal flat (not every such curve was filed as active); inconclusive = small, poorly fitted or top-dose-only effect, or effect the other way, or a change in a side signal; inactive = flat fitted curve, though single readings scatter; the % refers to the signal ratio.

Test: Cell signaling CRE-BLA (Fsk stim); as to activity change, negative = inhibition: % of control where 0% means no effect
Details: CHO CRE-bla reporter (cAMP response element driving beta-lactamase), forskolin EC10, beta-lactamase ratio; series mostly up to 38.2 µM; activity change, negative = inhibition: at the top concentration
Excerpt: NIH Molecular Libraries Screening Centers Network [MLSCN]
NIH Chemical Genomics Center [NCGC]
Assay Provider: Marshall W. Nirenberg, U.S. National heart lung & blood institute
Memories persist for different lengths of time, from seconds or minutes to a lifetime. There are two kinds of memory: short-term memory (STM) and long-term memory (LTM). STM lasts for minutes to hours, which maybe mediated by modifications of molecules involved in synaptic functions. LTM lasts for days or longer, and may be due to the formation of new synapses or restructuring of existing synapses. LTM, but not STM, requires gene transcription and synthesis of proteins. CREB (cyclic-AMP Responsive Element Binding Protein) is one of the candidates plays an important role for enhancement of some types of LTM. CREB, a family of transcription factors, regulates the transcription of genes containing cAMP Responsive Elements (CRE). CRE is a nucleotide sequence often found in the promoter regions of genes that are binding sites for CREB.
Using a beta-lactamase reporter-gene under control of cAMP responsive element, a cell-based assay [CellSensor(TM) CRE-bla CHO developed by Invitrogen Corp.] was used to measure forskolin-induced signaling. Library compounds were measured for their ability to modulate positively or negatively the action of EC10 NKH 477, a water soluble forskolin, on reporter gene activity. Compounds were screened in a titration series in 1536-well format. Positive and negative modulators were identified based on the AC50 values derived from the screening data.
NCGC Assay Protocol Summary
2000 cells/5uL in Opti-MEM medium containing 0.5% dialyzed FBS, 0.1 mM NEAA, 1 mM sodium pyruvate and 10 mM HEPES was dispensed into 1536-well plates and cells were cultured at 37 degrees Celsius overnight. […] And then the plates were incubated at 37 degrees Celsius for 3 hours. 1 uL of CCF4-dye mixture was added to each well. After incubated at room temperature for 2 hours the plates were measured on an EnVision plate reader at Excitation 405nm, Emission1=460nm and Emission 2=530nm. The %Activity was determined from the ratio of 460nm/530nm.
Keywords: NIH Roadmap, MLSCN, MLSMR, qHTS, NCGC, CRE, beta-lactamase reporter-gene assay.
Potency is read from the fitted curve at half-maximal effect.

Activity change, negative = inhibition, inactive:
COc1ccc(OC)c(NC(=O)Cn2c(=O)oc3ccccc32)c1 3.37%, CC(Cc1ccccc1)C(=O)N(C)Cc1ccccc1 (stereo unspecified) -6.74%, C=CCc1cccc2cc(C(=O)OCC)c(=O)oc12 18.5%, O=C(Cl)c1ccc([N+](=O)[O-])cc1 -11.7%, CNC(=O)C1(C)C=CC2(CCCCC2)N1C(C)=O (stereo unspecified) -8.81%, COC(=O)C1(Cc2ccccc2)C=C2C(=C(C)C(=O)C2C)CN1 (stereo unspecified) -7.33%, Cc1nn2c3ccccc3nc2n(C)c1=O -1.15%, O=C(NCc1ccco1)c1nc(-c2ccccc2)n(-c2ccccc2)n1 -3.72%, CSc1ncccc1C(=O)OCC(=O)N1CCOCC1 -3.86%, CCOC(=O)CSc1nnc(-c2cccc(Br)c2)o1 -0.588%, O=C(CCSc1ccccc1)NCCSc1ccccn1 1.51%, CCNc1nc(NCC)nc(N(C)n2cnnc2)n1 20.1%, c1ccc(Oc2ccccc2)cc1 -5.17%, COC(=O)c1sc(NC(=O)c2csc3c2CCCC3)nc1C 18.1%, CCCCN(C)C(=O)c1ccc2c(c1)N(CC)C(=O)c1ccccc1S2(=O)=O 1.07%, O=C(Nc1ncccn1)c1cccs1 -3.62%, CCOC(=O)N1CCN(C(=O)c2cc3c(-c4ccc(Cl)cc4)nn(C)c3s2)CC1 5.94%, CC1CN(Cc2nc3c(c(=O)n(C)c(=O)n3C)n2Cc2cccc(Cl)c2)CC(C)O1 (stereo unspecified) 8.04%, CCCCn1c(CCCNC(=O)CC)nc2ccccc21 -6.76%, COc1ccccc1CNC(=O)CCn1c(=O)sc2ccccc21 -18.5%, Cc1ccc2c(NC(=O)C3CC3)cccc2n1 -5.14%, CCC1(C)N(O)C(C)(C)C(c2ccc(OC)cc2)=[N+]1[O-] (stereo unspecified) 1.03%, CCCSc1nc2c(c(=O)n(C)c(=O)n2C)n1Cc1ccc(C)cc1 11.3%, CCCC[C@@H]1C[C@H]1C(NC(=O)c1ccco1)c1ccc(C(=O)OC)cc1 (stereo partly specified) 4.18%, Oc1ccc2nc(Cc3ccccc3)[nH]c2c1 -6.98%, COc1ccccc1-n1c(CNC(=O)c2ccccc2)nnc1SCC(=O)Nc1nnc(C)s1 -0.00921%, N#Cc1cc2[nH]c(=O)c(=O)[nH]c2cc1[N+](=O)[O-] -12.2%, CCC[C@@H]1C[C@@]1(CCC)C(NC(=O)c1ccc(-c2ccccc2)cc1)c1cccc(Cl)c1 (stereo partly specified) 15.6%, O=C(OCCO)c1cc(Cl)c(C(=O)OCCO)cc1Cl 1.61%, O=C(O)c1nccnc1C(=O)Nc1ccc(Br)cn1 1.11%, CC(C)(C)NC(=O)c1cc(NC(=O)c2ccco2)cc(NC(=O)c2ccco2)c1 15.4%, COC(=O)c1ccc(CSc2ccccc2C)o1 -26.7%, O=C(C1CCN(CC2CCCCC2)CC1)N1CCCC1 -0.979%, Cn1c(=O)[nH]c(=O)c2c1nc(N1CCCCCC1)n2CC(=O)c1ccccc1 -2.8%, Cc1cccc(C(=O)O)c1 -9.1%, CC/C=C/C/C=C/C/C=C/CCCCCCCC(=O)OCC 7.6%, CC(=O)N1CCN(c2cccc(C)c2C)CC1 1.32% [at 7.6 µM], CCOC(=O)c1c(-n2cnnn2)sc(C)c1C 12.6%, Cn1c(=O)c2c(nc(SCC(=O)Nc3ccccc3N3CCCCC3)n2C)n(C)c1=O 12.6%, CC1=NC2(CCCc3c2no[n+]3[O-])N(O)C1(C)C (stereo unspecified) 8.65% [at 7.6 µM], CCN(CC)S(=O)(=O)N1CCC(C(=O)NC(C)CCc2ccccc2)CC1 (stereo unspecified) -6.97%, CCN(CC)CCCCn1c(-c2ccccc2)nc2c(N3CCOCC3)nc(C)nc21 2.26%, COc1ccc(OCc2ccc(-c3nc4ccccc4c(=O)n3N)o2)cc1 13.7%, CC(C)C[C@@H](CC(=O)N[C@@H](CCC(=O)O)CC(=O)O)NC(=O)[C@@H]1CCCC[C@H]1NC(=O)C[C@@H](NC(=O)C[C@H](Cc1c[nH]c2ccccc12)NC(=O)[C@@H]1CCCC[C@H]1N)C(C)C -15.3%, C=CCn1c(SCC(=O)Nc2nc3ccccc3s2)nnc1-c1ccccc1O -22.9%, COc1ccc(CCN=C2SCC(=O)N2C)cc1OC 9.19%

Potency, active:
COc1ccc(-c2noc(-c3cccc(OC)c3OC)n2)cc1OC 2.51 µM, COc1ccccc1CCn1c(=O)c(-c2cn(C)c3ccccc23)nc2cncnc21 0.398 µM, COc1ccc(-n2c(=O)c(-c3cn(C)c4ccccc34)nc3cnc(OC)nc32)cc1 0.2 µM, COc1ccccc1NC(=O)CSc1nc2sc(C)c(C)c2c(=O)n1Cc1ccco1 3.98 µM, Cc1cccn2c(=O)c3cc(C#N)c(=O)n(CCCN4CCOCC4)c3nc12 10 µM, C=CCn1c2ccccc2c2nnc(SC(CC)C(=O)Nc3nc(C)c(C(=O)OCC)s3)nc21 (stereo unspecified) 1.26 µM, CCOC(=O)c1oc2ccccc2c1NC(=O)c1cccs1 3.98 µM, COc1ccc(N2CCN(C(=O)CSc3nc4cc(OC)c(OC)cc4cc3C#N)CC2)cc1 10 µM, COc1cccc(Cn2c(=O)c(CCc3ccccc3)nc3cnc(N(C)C)nc32)c1 6.31 µM, Cc1cc(C)c2nc(N3CCCC3)c(C#N)cc2c1 10 µM
